From PubChem BioAssay (NCATS)
Results filed as inconclusive are left out. Active and inactive are the calls of the source. Unless noted, calls come from the whole dose curve; as a rule, active = well fitted curve in the direction sought with a large enough effect; inconclusive = small, poorly fitted or top-dose-only effect, or another doubt; inactive = no such curve, though single readings can be large; an effect the other way counts as inactive or inconclusive.

Assays:
[1] = qHTS for Inhibitors of Cell Surface uPA Generation: Validation Assay (AID 493164);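 note: RAW 264.7 macrophage cells exposed to compound for 18 h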
Procedure, shortened: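 RAW 264.7, 4000 cells/well, o/n plating; cpd 7-pt 1:5 dilution 2.45 nM–38.3 uM final; 18 h, 37 C/5% CO2; ATP-Lite, 5 s luminescence exposure.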

[2] = molecular target: Peptidyl-prolyl cis-trans isomerase NIMA-interacting 1 (Homo sapiens) (UniProt Q13526); test: qHTS Validation Assay to Find Inhibitors of Pin1 (AID 504536; active = well fitted inhibition curve with a large enough effect in the polarisation, with a control signal flat, not every such curve was filed as active; the % refers to the polarisation)
Peptidyl-prolyl cis-trans isomerase NIMA-interacting 1 (Homo sapiens), sequence (Q13526 whole entry, looked up): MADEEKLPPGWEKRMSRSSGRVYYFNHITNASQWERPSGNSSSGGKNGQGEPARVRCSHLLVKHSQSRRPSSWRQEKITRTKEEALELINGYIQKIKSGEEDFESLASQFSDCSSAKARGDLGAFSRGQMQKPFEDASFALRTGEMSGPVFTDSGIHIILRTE
Procedure, shortened: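 Fluorescence polarization competition: compounds (titration) displace HiFluor-488-labeled Pin1-1b peptide from Pin1 (0.3 uM final) in pH 7.5 HEPES buffer with DTT, 10 min at room temperature; %Activity normalized to no-enzyme wells, curves fitted.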

[3] = molecular target: Phosphoglycerate kinase, glycosomal (Trypanosoma brucei brucei) (UniProt P07378); test: qHTS Validation Assay to Find Inhibitors of Phosphoglycerate Kinase (AID 504547)
Phosphoglycerate kinase, glycosomal (Trypanosoma brucei brucei), sequence (P07378 whole entry, looked up): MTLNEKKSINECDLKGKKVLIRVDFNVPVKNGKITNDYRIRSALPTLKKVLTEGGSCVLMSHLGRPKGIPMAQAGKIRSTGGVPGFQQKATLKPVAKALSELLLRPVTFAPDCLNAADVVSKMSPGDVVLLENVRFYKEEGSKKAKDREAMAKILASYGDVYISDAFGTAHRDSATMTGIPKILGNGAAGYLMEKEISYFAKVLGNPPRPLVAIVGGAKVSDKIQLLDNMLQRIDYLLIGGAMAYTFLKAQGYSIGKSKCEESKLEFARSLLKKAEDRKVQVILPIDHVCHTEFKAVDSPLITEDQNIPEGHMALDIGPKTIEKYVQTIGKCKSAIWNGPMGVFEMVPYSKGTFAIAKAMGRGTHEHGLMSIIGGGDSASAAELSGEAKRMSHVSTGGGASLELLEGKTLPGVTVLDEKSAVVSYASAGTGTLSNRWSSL
Procedure, shortened: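 Inhibition of the enzyme is judged by a Kinase-Glo Plus luminescent signal following a one-hour incubation at room temperature. Because 1,3-BPG is unstable, it is made in situ by GAPDH at 100nM final; no-PGK wells define the baseline.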

[4] = molecular target: phosphoglycerate mutase (Leishmania major) (UniProt Q4Q090); test: qHTS Validation Assay to Find Inhibitors of Phosphoglycerate Mutase (AID 504548); details: Potency: inhibition qHTS; note: potency is the fitted concentration of half-maximal effect
phosphoglycerate mutase (Leishmania major), sequence (Q4Q090 1-553): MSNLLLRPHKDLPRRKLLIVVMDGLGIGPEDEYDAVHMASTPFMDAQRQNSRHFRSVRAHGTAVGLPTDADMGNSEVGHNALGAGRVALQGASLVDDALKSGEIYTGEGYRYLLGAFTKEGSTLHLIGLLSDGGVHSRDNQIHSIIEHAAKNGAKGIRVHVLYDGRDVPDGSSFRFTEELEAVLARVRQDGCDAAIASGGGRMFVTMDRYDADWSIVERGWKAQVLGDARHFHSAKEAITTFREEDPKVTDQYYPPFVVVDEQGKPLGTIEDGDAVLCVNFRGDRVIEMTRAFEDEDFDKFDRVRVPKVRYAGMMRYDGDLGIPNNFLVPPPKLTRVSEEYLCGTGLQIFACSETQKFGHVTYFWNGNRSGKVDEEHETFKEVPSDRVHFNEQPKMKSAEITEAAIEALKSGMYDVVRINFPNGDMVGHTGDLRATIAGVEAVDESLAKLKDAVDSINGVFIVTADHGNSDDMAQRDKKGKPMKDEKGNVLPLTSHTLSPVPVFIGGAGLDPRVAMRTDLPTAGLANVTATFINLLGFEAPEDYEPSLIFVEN
Procedure, shortened: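 Lm PGAM at 1.25 nM final with substrate in 100 mM TEA pH 7.6, 5 mM MgCl2, 0.01% Tween-20; 45 min at room temperature. Kinase-GloPlus added, 10 min, end-point luminescence read.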

[5] = molecular target: Ubiquitin carboxyl-terminal hydrolase 1 (Homo sapiens) (UniProt O94782); test: Inhibitors of USP1/UAF1: Pilot qHTS (AID 504865); note: nearly all actives have a fitted effect of over 35% in size; note: potency is the fitted concentration of half-maximal effect
Ubiquitin carboxyl-terminal hydrolase 1 (Homo sapiens), sequence (O94782 whole entry, looked up): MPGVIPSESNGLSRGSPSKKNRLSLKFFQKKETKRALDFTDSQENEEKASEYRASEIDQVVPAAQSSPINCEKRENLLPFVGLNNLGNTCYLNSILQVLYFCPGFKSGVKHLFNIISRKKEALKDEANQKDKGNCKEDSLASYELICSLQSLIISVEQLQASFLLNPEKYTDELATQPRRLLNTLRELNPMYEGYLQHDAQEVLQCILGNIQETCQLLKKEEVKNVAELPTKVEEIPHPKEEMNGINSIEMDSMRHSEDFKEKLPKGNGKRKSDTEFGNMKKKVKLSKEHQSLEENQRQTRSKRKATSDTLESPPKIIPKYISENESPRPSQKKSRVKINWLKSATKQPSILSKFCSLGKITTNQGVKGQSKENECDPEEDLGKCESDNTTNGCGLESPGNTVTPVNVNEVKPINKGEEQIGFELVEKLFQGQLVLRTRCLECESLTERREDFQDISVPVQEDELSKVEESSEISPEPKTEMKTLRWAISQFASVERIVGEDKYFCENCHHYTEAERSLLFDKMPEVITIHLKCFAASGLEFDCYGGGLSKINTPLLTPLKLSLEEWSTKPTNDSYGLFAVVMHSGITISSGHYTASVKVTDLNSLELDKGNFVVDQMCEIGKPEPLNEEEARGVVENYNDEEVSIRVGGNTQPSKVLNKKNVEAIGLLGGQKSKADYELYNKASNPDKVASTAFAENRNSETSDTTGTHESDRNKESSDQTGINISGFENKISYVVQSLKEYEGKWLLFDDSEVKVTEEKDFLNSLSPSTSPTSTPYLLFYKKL
Procedure, shortened: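 1nM USP1/UAF1 + cpd, 15 min RT; start w/ Ub-Rho 150nM final; kinetic FL 480/540 nm, 6 reads q60 s. Buffer 50mM HEPES pH 7.8, 0.5mM EDTA, 1mM TCEP, 0.01% Tween-20, 0.1 mg/ml BSA.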

[6] = qHTS for Inhibitors of ATXN expression: Validation of Cytotoxic Assay (AID 588349)
Procedure, shortened: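 HEK293 cells were dosed with titrated compounds for 72 hr at 37 degrees C. Viability was read by CellTiter Glo luminescence, with intracellular ATP as the marker of cell survival.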

[7] = qHTS for Inhibitors of ATXN expression: Validation (AID 588378); note: nearly all actives have a fitted effect of over 75% in size; note: potency is the fitted concentration of half-maximal effect
Procedure, shortened: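 Cells: HEK293-ATXN2-FFLuc, phenol-red free DMEM, 2 h attachment. Compound pin-transfer, 24 h, 37 degrees C, 5% CO2. CellTiter-Fluor 30 min, Ex405/Em525; Bright-Glo 5 min, luminescence 2 s exposure.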

[8] = molecular target: Galactokinase (Homo sapiens) (UniProt P51570); test: qHTS Validation Assay for Inhibitors of Human Galactokinase (GALK) (AID 493189)
Galactokinase (Homo sapiens), sequence (P51570 whole entry, looked up): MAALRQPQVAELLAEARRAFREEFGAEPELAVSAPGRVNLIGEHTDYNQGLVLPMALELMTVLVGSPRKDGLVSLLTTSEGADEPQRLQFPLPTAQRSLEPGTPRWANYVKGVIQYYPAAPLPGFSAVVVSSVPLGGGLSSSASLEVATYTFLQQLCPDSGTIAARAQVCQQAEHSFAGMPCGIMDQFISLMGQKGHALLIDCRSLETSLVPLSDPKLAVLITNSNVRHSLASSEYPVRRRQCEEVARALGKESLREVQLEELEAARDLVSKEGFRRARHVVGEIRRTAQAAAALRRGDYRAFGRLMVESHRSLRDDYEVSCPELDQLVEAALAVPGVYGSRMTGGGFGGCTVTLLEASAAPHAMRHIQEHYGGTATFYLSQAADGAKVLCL
Procedure, shortened: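 Luminescence from leftover ATP (Kinase-Glo Plus, 10 min) served as read-out after a 1 h room-temperature reaction of 5 nM GALK, 100 uM galactose and 35 uM ATP at pH8.0.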

[9] = Validation screen for small molecules that induce DNA re-replication in SW480 colon adenocarcinoma cells (AID 504364)
Procedure, shortened: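 SW480 cells seeded at 250 per well were exposed to compound or DMSO for 48 hr at 37 C, 5% CO2, then stained with Hoechst for 40 min. DNA content per nucleus was imaged (405 nm ex, 500-530 nm em).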

[10] = molecular target: DNA dC->dU-editing enzyme APOBEC-3G (Homo sapiens) (UniProt Q9HC16); test: qHTS for inhibitors of Vif-A3G interactions: Validation (AID 588379)
DNA dC->dU-editing enzyme APOBEC-3G (Homo sapiens), sequence (Q9HC16 whole entry, looked up): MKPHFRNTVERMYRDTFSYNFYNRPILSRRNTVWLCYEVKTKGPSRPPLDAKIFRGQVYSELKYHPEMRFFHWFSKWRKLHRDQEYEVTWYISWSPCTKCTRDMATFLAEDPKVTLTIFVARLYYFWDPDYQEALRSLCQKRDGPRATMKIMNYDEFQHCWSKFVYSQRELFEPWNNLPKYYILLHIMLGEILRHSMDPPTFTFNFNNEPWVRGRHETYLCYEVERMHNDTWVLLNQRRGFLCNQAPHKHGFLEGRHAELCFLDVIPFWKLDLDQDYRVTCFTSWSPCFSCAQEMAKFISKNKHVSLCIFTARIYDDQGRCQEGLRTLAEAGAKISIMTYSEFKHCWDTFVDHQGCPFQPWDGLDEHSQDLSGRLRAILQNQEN
Procedure, shortened: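 HeLa cells stably expressing Vif and A3G-eYFP, 700 cells/well, incubated overnight at 37 deg C, then exposed to compound overnight at 37 deg C. Inhibition of Vif-mediated degradation read as increased yellow fluorescence (Ex 488/Em 500-530) by laser-scanning cytometry.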

[11] = molecular target: Estrogen receptor (Homo sapiens) (UniProt P03372); test: qHTS assay for small molecule agonists of estrogen receptor alpha signaling (AID 588514; calls by dose curve; note: nearly all actives have a fitted effect of over 70% in size)
Estrogen receptor (Homo sapiens), sequence (P03372 whole entry, looked up): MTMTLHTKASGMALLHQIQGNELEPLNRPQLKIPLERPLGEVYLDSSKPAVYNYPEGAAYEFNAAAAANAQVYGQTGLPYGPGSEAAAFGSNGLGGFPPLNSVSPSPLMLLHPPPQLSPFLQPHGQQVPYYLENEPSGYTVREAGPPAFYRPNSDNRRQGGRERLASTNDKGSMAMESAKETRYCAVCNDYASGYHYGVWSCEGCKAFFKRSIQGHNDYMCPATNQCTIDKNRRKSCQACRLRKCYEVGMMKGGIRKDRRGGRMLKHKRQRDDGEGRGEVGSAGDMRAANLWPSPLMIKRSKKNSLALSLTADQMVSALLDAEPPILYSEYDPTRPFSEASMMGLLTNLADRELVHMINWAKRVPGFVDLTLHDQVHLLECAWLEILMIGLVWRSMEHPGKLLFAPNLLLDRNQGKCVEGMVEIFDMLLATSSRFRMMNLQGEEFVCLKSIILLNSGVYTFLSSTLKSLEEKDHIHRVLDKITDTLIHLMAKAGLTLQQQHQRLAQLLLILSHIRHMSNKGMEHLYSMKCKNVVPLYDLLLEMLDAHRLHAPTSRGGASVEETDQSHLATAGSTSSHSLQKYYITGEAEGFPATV
Procedure, shortened: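 ER-alpha-UAS-bla GripTite HEK 293 cells in medium with 2% charcoal/dextran-treated FBS were treated with compound titrations at 37 C for 18 hrs; beta-lactamase reporter read by CCF4 fluorescence after 2 hrs at RT.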

[12] = molecular target: Peroxisome proliferator-activated receptor gamma (Homo sapiens) (UniProt P37231); test: qHTS assay for small molecule agonists of peroxisome proliferator-activated receptor gamma signaling (AID 588536; active = well fitted curve in the direction sought with a large enough effect in the signal ratio, with a control signal flat, not every such curve was filed as active; the % refers to the signal ratio)
Peroxisome proliferator-activated receptor gamma (Homo sapiens), sequence (P37231 whole entry, looked up): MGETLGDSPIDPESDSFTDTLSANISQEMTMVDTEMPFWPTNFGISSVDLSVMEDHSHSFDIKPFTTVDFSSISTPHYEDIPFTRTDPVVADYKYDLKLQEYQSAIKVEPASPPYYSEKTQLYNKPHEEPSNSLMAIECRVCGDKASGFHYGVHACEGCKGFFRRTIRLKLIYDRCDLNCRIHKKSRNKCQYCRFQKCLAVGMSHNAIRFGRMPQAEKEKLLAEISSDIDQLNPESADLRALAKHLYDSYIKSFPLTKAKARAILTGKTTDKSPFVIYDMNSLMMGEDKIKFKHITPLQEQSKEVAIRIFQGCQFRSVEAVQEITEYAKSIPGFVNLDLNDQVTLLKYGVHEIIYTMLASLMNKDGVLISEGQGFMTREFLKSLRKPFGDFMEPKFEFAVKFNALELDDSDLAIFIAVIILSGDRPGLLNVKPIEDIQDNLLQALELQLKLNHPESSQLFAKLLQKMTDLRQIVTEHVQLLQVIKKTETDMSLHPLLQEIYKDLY
Procedure, shortened: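 GeneBLAzer PPAR-gamma-UAS-bla HEK293 cells in 1% charcoal/dextran-treated FBS medium were treated 16 h at 37 C with compounds. Beta-lactamase activity was read by CCF4 ratio (460/530 nm). Response was normalized to 2 uM rosiglitazone (100%) and DMSO, then Hill-fitted for EC50 and efficacy.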

[13] = molecular target: Peroxisome proliferator-activated receptor gamma (Homo sapiens) (UniProt P37231); test: qHTS assay for small molecule antagonists of peroxisome proliferator-activated receptor gamma signaling (AID 588537; active = well fitted inhibition curve with a large enough effect in the signal ratio, with a control signal flat, not every such curve was filed as active; the % refers to the signal ratio;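 note: reporter cells co-stimulated with 50 nM rosiglitazone agonist during compound treatment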)
Procedure, shortened: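 Inhibitors of agonist-stimulated UAS-bla reporter activity were sought in HEK293 cells; rosiglitazone (50 nM) defined full signal and DMSO baseline. Curves fitted to Hill model gave IC50 and efficacy.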

[14] = molecular target: Bile acid receptor (Homo sapiens) (UniProt Q96RI1); test: qHTS assay for small molecule antagonists of farnesoid X receptor signaling (AID 588526; calls by dose curve)
Bile acid receptor (Homo sapiens), sequence (Q96RI1 whole entry, looked up): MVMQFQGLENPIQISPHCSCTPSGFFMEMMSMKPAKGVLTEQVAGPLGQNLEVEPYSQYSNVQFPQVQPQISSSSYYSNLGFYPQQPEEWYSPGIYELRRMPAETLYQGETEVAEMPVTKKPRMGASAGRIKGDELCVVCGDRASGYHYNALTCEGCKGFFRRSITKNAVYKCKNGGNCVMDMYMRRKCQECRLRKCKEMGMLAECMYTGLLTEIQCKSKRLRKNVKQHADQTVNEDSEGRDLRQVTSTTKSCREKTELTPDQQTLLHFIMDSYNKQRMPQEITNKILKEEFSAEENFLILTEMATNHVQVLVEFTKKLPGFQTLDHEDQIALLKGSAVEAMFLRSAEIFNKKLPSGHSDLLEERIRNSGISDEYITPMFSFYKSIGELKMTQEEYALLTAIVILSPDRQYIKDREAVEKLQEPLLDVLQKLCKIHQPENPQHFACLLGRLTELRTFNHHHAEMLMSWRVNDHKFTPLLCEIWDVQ
Procedure, shortened: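 Beta-lactamase reporter antagonist mode: HEK293T FXR-UAS-bla cells, titrated compound, CDCA stimulation, 16 h 37 C, CCF4 dye 2 h RT. Data normalized to CDCA 50 uM and DMSO; Hill-fit IC50.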

[15] = molecular target: Glucocorticoid receptor (Homo sapiens) (UniProt P04150); test: qHTS assay for small molecule antagonists of glucocorticoid receptor signaling (AID 588533; active = well fitted inhibition curve with a large enough effect in the signal ratio, with a control signal flat, not every such curve was filed as active; the % refers to the signal ratio;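 note: cells stimulated with 2 nM dexamethasone as agonist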)
Procedure, shortened: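 Antagonist-mode qHTS: compound titrations added to GRE-bla HeLa cells, then dexamethasone 2 nM final; 18 h, 37 C. CCF4 FRET fluorescence normalized to dexamethasone and DMSO; IC50 from Hill fit.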

Measured: Potency

COc1cc2c(cc1OC)C1CC(=O)C(CC(C)C)CN1CC2 (centres undefined)
inactive: [1] | [2] | [3] | [4] | [5] | [6] | [7]

C[C@H](Cc1ccc(O)c(O)c1)[C@@H](C)Cc1ccc(O)c(O)c1
active: [7] 22.4 µM
inactive: [1] | [8] | [9] | [3] | [4]

Oc1ccc2ccccc2c1SSc1c(O)ccc2ccccc12
inactive: [1] | [2] | [3] | [4] | [5] | [6] | [7]

OC(CN1CCN(c2cccc(Cl)c2)CC1)C(c1ccccc1)c1ccccc1 (centres undefined)
not listed: [9] | [11] | [12] | [13] | [14] | [15]
inactive: all other assays above

CC1(C)C(=O)N(CCN2CCC(C(=O)c3ccc(F)cc3)CC2)c2ccccc21
inactive: [1] | [8] | [9] | [2] | [3] | [4] | [5]

Cc1cccc(C#Cc2ccccc2)n1
inactive: [1] | [8] | [9] | [2] | [5] | [6] | [7] | [10]

CNC[C@H](O)c1ccc(O)c(O)c1
not listed: [3] | [14] | [15]
inactive: all other assays above

O=c1c(O)c(-c2ccc(O)cc2O)oc2cc(O)cc(O)c12
active: [5] 50.1 µM
not listed: [2] | [3] | [11]
inactive: all other assays above

CC1(C)NC(=O)N(c2ccc([N+](=O)[O-])c(C(F)(F)F)c2)C1=O
not listed: [11] | [15]
inactive: all other assays above

Cc1c(OCC(F)(F)F)ccnc1CS(=O)c1nc2ccccc2[nH]1 (centres undefined)
inactive: [1] | [8] | [9] | [2] | [3] | [4] | [5] | [6]

O=C(c1ccccc1)c1ccc2n1CCC2C(=O)O (centres undefined)
not listed: [10] | [11] | [12] | [13] | [14] | [15]
inactive: all other assays above

O=c1ccc2ccc(O)c(O)c2o1
inactive: [1] | [8] | [4] | [5] | [6] | [7]

O=C1c2c(O)cc(O)cc2OC(c2ccc(O)c(O)c2)C1O (centres undefined)
inactive: [1] | [8] | [9] | [4] | [5] | [6] | [7] | [10]

NC(=NCc1ccccc1)NC(=O)c1nc(Cl)c(N)nc1N
inactive: [1] | [8] | [9] | [2] | [3] | [4] | [5] | [7]

Nc1ccn([C@@H]2O[C@H](CO)[C@@H](O)C2O)c(=O)n1 (some centres undefined)
inactive: [1] | [2] | [3] | [4] | [5] | [6]

Nc1nc(N)c(N=O)c(OCC2CCCCC2)n1
inactive: [1] | [2] | [3] | [4] | [5] | [7]

O=C(NCC1CCCCN1)c1cc(OCC(F)(F)F)ccc1OCC(F)(F)F (centres undefined)
inactive: [8] | [9] | [5]

Cc1ccc(S(=O)(=O)NC(=O)NN2CC3CCCC3C2)cc1 (centres undefined)
inactive: [5]

Cc1nc2n(c(=O)c1CCN1CCC(c3noc4cc(F)ccc34)CC1)CCCC2
inactive: [8] | [9] | [5]

CN(c1nccc(=O)[nH]1)C1CCN(c2nc3ccccc3n2Cc2ccc(F)cc2)CC1
inactive: [5]

C[C@]12CCC(=O)C=C1CC[C@@H]1[C@H]2[C@@H](O)C[C@@]2(C)[C@H]1CC[C@]2(O)C(=O)CO
inactive: [5]

COC1=C(OC)C(=O)C(CCCCCCCCCCO)=C(C)C1=O
inactive: [5]

CC(C)[C@H](N)C(=O)OCCOCn1cnc2c(=O)[nH]c(N)nc21
inactive: [5]

CCCOc1ccc2nc(NC(=O)OC)[nH]c2c1
inactive: [5]

O=P(O)(O)C(O)(Cn1ccnc1)P(=O)(O)O
inactive: [5]

S=c1nc[nH]c2nc[nH]c12
inactive: [5]

C[C@H](Cn1cnc2c(N)ncnc21)OCP(=O)(O)O
inactive: [5]

C=CCc1cc(OC)c(O)c(C(=O)NCCO)c1
inactive: [5]

CCCCc1ccc2nc(NC(=O)OC)[nH]c2c1
inactive: [5]

C[Se]CCC(N)C(=O)O (centres undefined)
inactive: [5]

CCOC(=O)C(C)Oc1cccc2c(=O)n(CC(=O)Nc3ccc4c(c3)OCCO4)ccc12 (centres undefined)
inactive: [1] | [3] | [4] | [5] | [6] | [7]

CCN(CCO)CCCC(C)Nc1ccnc2cc(Cl)ccc12 (centres undefined)
inactive: [5]

CN1CCC(=C2c3ccccc3CCc3sccc32)CC1
inactive: [5]

CN(C)CCc1c[nH]c2ccc(Cn3cncn3)cc12
inactive: [5]

CCCCCCCCCCCCCCCCCCCCCCO
inactive: [5]

N=C(N)c1ccc2cc(OC(=O)c3ccc(N=C(N)N)cc3)ccc2c1
inactive: [5]

Cc1ncc([N+](=O)[O-])n1CC(C)O (centres undefined)
inactive: [5]

CN1C(C(=O)Nc2ccccn2)=C(O)c2sccc2S1(=O)=O
inactive: [5]

O=C(CS(=O)Cc1ccco1)NCC=CCOc1cc(CN2CCCCC2)ccn1 (centres undefined)
inactive: [5]

O=C(OC1C[C@H]2CC[C@@H](C1)[N+]21CCCC1)C(O)(c1ccccc1)c1ccccc1 (some centres undefined)
inactive: [5]

O=C1c2ccccc2-c2n[nH]c3cccc1c23
active: [4] 21.3 µM
inactive: [8] | [9] | [3] | [5] | [7] | [10]

CCCCCCCCOc1ccccc1C(=O)Nc1ccc(C(=O)OCC[N+](C)(CC)CC)cc1
active: [5] 79.4 µM

CC[C@]1(O)C[C@H]2CN(CCc3c([nH]c4ccccc34)[C@@](C(=O)OC)(c3cc4c(cc3OC)N(C=O)[C@H]3[C@@](O)(C(=O)OC)[C@H](OC(C)=O)[C@]5(CC)C=CCN6CC[C@]43[C@@H]65)C2)C1
inactive: [5]
